# Hits are enriched below; roughly 4% of the tested compounds scored in any of these assays.
# MITF TRPM1 inh – inhibitors of MITF-dependent TRPM1 promoter reporter, primary screen, cell-based, SK-MEL-5, single point, luciferase | SK-MEL-5 TRPM1 promoter luciferase, 24 h | inhibition, % at 12.5 µM | 330,000 compounds, 0.83% hits | AID 488899, 2010;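 active = mean inhibition across replicates of 60% or more, whatever share of single replicates reaches that level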
# Peg3 prom inh – Peg3 promoter-driven luciferase inhibitors, primary screen, cell-based, HeLa, luciferase luminescence. HeLa PEG-Prom luciferase reporter, overnight. inhibition, % at 20 µM. 360,000 compounds, 1.7% hits;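 active = inhibition of at least 50% at 20 µM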
# TROY NFkB inh – inhibitors of TROY-driven NF-kB signaling, primary screen, Q293 LMP1-TROYcd cells, NF-kB luciferase, uHTS; Q293 LMP1-TROYcd NF-kB luciferase reporter, 4 h; inhibition, % at 10 µM; 360,000 compounds, 0.98% hits;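 active = compounds whose plate-normalised and pattern-corrected inhibition of the luciferase reporter signal at the single screening dose is 50% or more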
# TWEAK-Fn14 inh – inhibitors of TWEAK-Fn14 signaling, primary screen, luciferase reporter cells, uHTS; inhibition, % at 10 µM; 360,000 compounds, 2% hits; TWEAK-stimulated Fn14 reporter cells, luciferase luminescence, 8 h; in the data active = inhibition above about 50%
# HIF-2a block – HIF-2a reporter inhibitors, primary screen, luminescence, 786-0 RCC cells | 786-0 RCC cells HIF-2a reporter, luciferase luminescence, overnight | inhibition, % at 18.8 µM | 360,000 compounds, 0.72% hits;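 active = inhibition of the luminescence signal of 40% or more relative to plate controls, in a single-dose primary screen at 18.75 µM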
# LMP1 NFkB inh – EBV LMP1-driven NF-kappaB luciferase reporter inhibitors, primary screen, cell-based, luminescence, single point; 350,000 compounds, 0.69% hits; inhibition, % at 12.5 µM; LMP1-induced NF-kappaB luciferase reporter cells; in the data active = inhibition above about 41%
# Mdm2 MdmX conf – retested Mdm2-MdmX interaction blockers, confirmation, cell-based, luminescence, single concentration, set 2; shares compounds with HIF-2a block; SaOS-2 split-luciferase Mdm2/MdmX complementation; inhibition, % at 8 µM; 740 compounds, 99% hits; AID 504601, 2011;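 active = mean inhibition of the luminescence signal across two replicates at or above 26 percent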
# Target sequence (O15151 whole entry, looked up): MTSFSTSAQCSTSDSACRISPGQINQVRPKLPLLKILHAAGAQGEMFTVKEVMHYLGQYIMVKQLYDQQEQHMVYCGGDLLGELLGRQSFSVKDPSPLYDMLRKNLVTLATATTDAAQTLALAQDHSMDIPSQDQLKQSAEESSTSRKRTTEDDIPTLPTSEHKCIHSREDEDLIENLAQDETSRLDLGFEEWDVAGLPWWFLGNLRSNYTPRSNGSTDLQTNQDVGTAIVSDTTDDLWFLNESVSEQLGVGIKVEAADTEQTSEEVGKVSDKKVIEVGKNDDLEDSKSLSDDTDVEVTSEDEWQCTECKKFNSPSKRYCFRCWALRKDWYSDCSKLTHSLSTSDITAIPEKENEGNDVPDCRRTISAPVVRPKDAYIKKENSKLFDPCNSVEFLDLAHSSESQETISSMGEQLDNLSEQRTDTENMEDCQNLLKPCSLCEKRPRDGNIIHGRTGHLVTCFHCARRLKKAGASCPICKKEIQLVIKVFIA
# Target sequence (Q00987 whole entry, looked up): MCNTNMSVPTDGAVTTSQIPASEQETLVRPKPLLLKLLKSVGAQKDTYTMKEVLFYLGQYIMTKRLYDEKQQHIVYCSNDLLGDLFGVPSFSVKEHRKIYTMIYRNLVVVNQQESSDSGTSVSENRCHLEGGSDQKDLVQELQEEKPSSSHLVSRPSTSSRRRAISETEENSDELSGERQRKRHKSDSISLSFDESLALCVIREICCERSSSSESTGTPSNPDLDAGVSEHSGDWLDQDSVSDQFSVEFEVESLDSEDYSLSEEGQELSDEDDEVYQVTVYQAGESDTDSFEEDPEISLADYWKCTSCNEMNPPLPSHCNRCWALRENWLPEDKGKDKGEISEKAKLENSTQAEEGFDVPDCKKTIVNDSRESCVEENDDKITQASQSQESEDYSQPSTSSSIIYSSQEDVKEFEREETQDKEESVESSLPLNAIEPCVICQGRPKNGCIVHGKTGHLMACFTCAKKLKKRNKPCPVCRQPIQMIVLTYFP
# HIF-2a conf – HIF-2a reporter inhibitor retest, confirmation, luminescence, 786-0 RCC cells. AID 651580, 2012. HIF-2a luciferase reporter luminescence, overnight. shares compounds with HIF-2a block. 1,800 compounds, 56% hits. inhibition, % at 18.8 µM;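 active = mean inhibition across four replicates of at least 40 percent at the single tested concentration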
# HIF-1a cs – HIF-1a luciferase reporter signal reduction – MiaPaCa-2 cells, single concentration, counter-screen for HIF-2a inhibitor project, confirmation; shares compounds with HIF-2a block; MiaPaCa-2 HIF-1a luciferase reporter, desferoxamine, overnight; inhibition, % at 18.8 µM; 1,800 compounds, 72% hits; AID 651589, 2012;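 active = mean inhibition of the reporter signal across four replicates at the single tested dose of 50% or more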
# Hits are given with their value; i = inactive; nt = no result shown.
SMILES,MITF TRPM1 inh,Peg3 prom inh,TROY NFkB inh,TWEAK-Fn14 inh,HIF-2a block,LMP1 NFkB inh,HIF-2a conf,HIF-1a cs,others
Cc1ccsc1C(=O)OC1CCOC1=O (stereo not drawn),i,i,i,i,i,i,nt,nt,
COc1ccc(-c2cc(N)n(S(=O)(=O)c3c(F)c(F)c(F)c(F)c3F)n2)cc1OC,98,110,i,51,86,i,99,104,
Cc1cccc(NC(=S)NNc2ncc(C(F)(F)F)cc2Cl)c1,i,i,i,i,50,i,57,i,
COc1ccc(C(=O)NCCNc2nc3cc(C)cc(C)c3cc2C#N)c(OC)c1,nt,nt,nt,nt,66,nt,82,98,
COC(=O)Nc1ccc(S(=O)(=O)N2CCCc3cccc(O)c32)cc1,nt,i,i,i,i,i,nt,nt,
Nc1ncnc2c1ncn2C1C=C(CO)C(O)C1O (stereo not drawn),i,i,i,i,43,i,i,81,
CCN(CC)c1ccc(/C=N/NC(=O)c2ccccn2)cc1,i,i,i,i,i,i,nt,nt,
CC(=O)Nc1sc2c(c1C#N)CCCC2,i,i,i,i,i,i,nt,nt,
Cc1cccc(NC(=O)CNC(=O)Cn2ncc(Cl)c(Cl)c2=O)c1C,85,95,i,100,84,i,nt,nt,Mdm2 MdmX conf=103
Cc1cccc(N2CCN(C(=O)c3cccc(N4CCCC4=O)c3)C(C)C2)c1 (stereo not drawn),i,i,i,i,i,i,nt,nt,
Cc1ccc(-c2[nH]c3ccccc3c2SCCNC(=O)c2ccc(S(=O)(=O)N3CCOCC3)cc2)cc1,nt,i,i,i,36,i,i,i,
O=[N+]([O-])c1c(Nc2ccccc2O)cc(Cl)c2nonc12,106,100,64,i,95,79,98,99,Mdm2 MdmX conf=103
CCOC(=O)c1cccc(NC(=O)Nc2ccc(OCC)cc2)c1,i,i,i,i,62,i,61,i,
CCOC(=O)COc1ccc(S(=O)(=O)N2CCN(c3ccc(F)cc3)CC2)cc1,i,i,i,i,43,i,i,i,
Cc1nc2cc(NC(=O)c3ccc([N+](=O)[O-])s3)ccc2s1,104,i,i,i,67,i,75,93,
Cc1ccc(Sc2c([N+](=O)[O-])c(=O)n(C)c3ccccc23)cc1,i,i,68,i,52,i,i,87,
Nc1ccc(-c2nc3c(Cl)cc(N)cc3[nH]2)cc1,76,i,62,67,88,i,96,85,
Clc1cccc(CN2CCSCC2)c1Cl,i,i,i,i,i,i,nt,nt,
COc1ccc(C(NC(=O)c2c(F)c(F)c(F)c(F)c2F)c2ccccc2)cc1 (stereo not drawn),i,93,69,i,83,i,57,100,
Cc1cc(/C=C2\SC(=S)N(Cc3ccco3)C2=O)c(C)n1-c1cccnc1,i,i,i,i,i,i,nt,nt,
CCCCCCCCCCCCCCCC[n+]1ccc(C(N)=O)cc1,i,98,i,i,80,i,53,100,Mdm2 MdmX conf=100
CCc1nc(SCC(=O)N2c3ccccc3CC2C)c2c(C)c(C)sc2n1 (stereo not drawn),i,i,i,i,i,i,nt,nt,Mdm2 MdmX conf=101
CCc1ccc2oc(=O)cc(CN3CCOCC3)c2c1,i,i,i,i,46,i,i,i,
